VDR inhibitor – vitamin D3 receptor (human) inhibition. P11473. VDR-SRC2-3 peptide fluorescence polarization, 2 h. Potency, µM, for the others: max response, negative = inhibition, usual class: inhibitors. actives 0.93% (n = 400,000). AID 504847
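Reagent solutions, kept cold and dark, are dispensed first; compounds are then pinned in at 23 nl, plates briefly spun, and incubated 2 h at ambient temperature. Inhibition of VDR–SRC2-3 peptide binding is read by fluorescence polarization.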
PLK1 PBD inh – blocks phosphopeptide binding to human PLK1 polo-box domain | Plk1 PBD binding of FITC phosphopeptide, fluorescence polarization | Potency, µM, inactives show max response, negative = inhibition, hits mostly inhibitors | actives 2.8% (n = 360,000) | AID 720504; note: series mostly up to about 57 µM; nearly all actives have a fitted effect of over 65% in size
Target sequence (P53350 whole entry, looked up, the tested form may be a part): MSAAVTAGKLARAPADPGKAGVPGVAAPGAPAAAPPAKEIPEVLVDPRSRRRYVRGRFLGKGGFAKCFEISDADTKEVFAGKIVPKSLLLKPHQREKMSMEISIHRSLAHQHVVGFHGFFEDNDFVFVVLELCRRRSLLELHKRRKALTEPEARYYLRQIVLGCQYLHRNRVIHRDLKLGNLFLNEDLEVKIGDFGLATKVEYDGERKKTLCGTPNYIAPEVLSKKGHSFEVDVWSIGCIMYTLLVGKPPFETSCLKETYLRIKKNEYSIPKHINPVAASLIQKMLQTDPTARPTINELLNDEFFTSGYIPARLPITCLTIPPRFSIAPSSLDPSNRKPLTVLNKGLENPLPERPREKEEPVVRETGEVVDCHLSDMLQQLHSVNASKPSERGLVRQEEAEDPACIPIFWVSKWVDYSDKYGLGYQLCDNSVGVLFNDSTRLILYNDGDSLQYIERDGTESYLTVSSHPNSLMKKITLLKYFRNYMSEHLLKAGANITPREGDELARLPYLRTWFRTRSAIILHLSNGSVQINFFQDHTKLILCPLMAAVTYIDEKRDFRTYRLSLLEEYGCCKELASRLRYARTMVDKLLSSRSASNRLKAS
Sfp inh – blocks B. subtilis Sfp PPTase activity; Q9F4F7; Biochemical Sfp PPTase activity, qHTS; Potency, µM, without a hit: largest response in the series, negative = inhibition, actives largely listed as inhibitors; actives 3.5% (n = 310,000);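 note: the enzyme is Sfp with the accession as filed and its product quenches rhodamine fluorescence; 0% = enzyme reaction without inhibitor and -100% = no enzyme wells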
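Step 1, compound plus 15 nM Sfp-PPTase, 15 min, room temperature. Step 2, add rhodamine-CoA (5 uM) and BHQ-2-YbbR (12.5 uM). Step 3, read 525/598 nm fluorescence at 0 and 30 min.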
ALOX12 inh – ALOX12 (human) lipoxygenase inhibition; P18054; actives 1.1% (n = 580,000); AID 1671190; Potency, µM (doses to about 108 µM), for inactives: top-dose activity change, negative = inhibition, usual class: inhibitors; purified 12hLO, xylenol orange hydroperoxide absorbance
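Purified human 12hLO at 150 nM in 25 mM Hepes, 0.01% Triton X-100, pH 7.0, preincubated 15 min at room temperature with compound. Reaction started with 40 uM arachidonic acid, 30 min at room temperature. Hydroperoxide measured by Fe-xylenol orange, 573/405 nm absorbance ratio.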
The depositor's hits bear a star; ? = inconclusive; . = not tested or not shown. Only some compounds are listed: those with a hit (about 4.2% of all), similar ones and a draw of the others. Calls come from the whole dose curve; as a rule, active = well fitted curve in the direction sought with a large enough effect; inconclusive = small, poorly fitted or top-dose-only effect, or another doubt; inactive = no such curve, though single readings can be large; an effect the other way counts as inactive or inconclusive. Unless noted, % is set by controls: 0 for no effect and ±100 for the full control effect; potency is the fitted concentration of half-maximal effect.

SMILES	VDR inhibitor	PLK1 PBD inh	Sfp inh	ALOX12 inh
S=C(c1ccc(-c2cccc(Cl)c2)o1)N1CCCCC1	4%	?	-43%	?
Cc1ccccc1OCC(=O)NC(=S)Nc1ccc2c3c(cccc13)CC2	-25%	3µM*	14%	-18%
CCOc1ccccc1NC(=O)c1cc(-c2ccco2)nc2ccccc12	.	.	.	11µM*
N#Cc1nc(-c2ccc(F)cc2)oc1NCCCn1ccnc1	.	.	15%	.
CNC(=S)N/N=C/c1cn(CCOc2cccc(OC)c2)c2ccccc12	-13%	0%	?	35µM*
Cc1cccc(-c2sc(Nc3ccccc3)n[n+]2-c2ccccc2)c1	-24%	?	.	?
O=C(CCl)N1c2ccccc2SCC1c1ccccc1 (stereo not given)	?	3µM*	-2%	20µM*
O=S(=O)(N/N=C/c1cccnc1)c1ccc(Cl)c(Cl)c1	?	13µM*	-1%	?
CC1(c2ccccc2)CCCN(C(=O)c2cc(-c3ccncc3)n[nH]2)C1 (stereo not given)	.	.	.	60%
NC(=O)CC[C@@H](N)C(=O)O	1%	.	-8%	.
CCn1nc(C(=O)N(C)c2cc(F)ccc2F)c2ccccc2c1=O	.	.	.	10%
NC(=O)C[N+]1(CC#CC(O)(c2ccccc2)c2ccccc2)CCCC1	-10%	-20%	-12%	?
CCOc1ccc(S(=O)(=O)N2CCN(C(C(=O)O)c3c[nH]c4ccc(Cl)cc34)CC2)cc1 (stereo not given)	.	.	.	7%
COCCN1Cc2cccc(C(=O)NC(C)c3cccs3)c2C1=O (stereo not given)	5%	0%	12%	0%
COc1ccc(C(=O)Cn2c(Br)nc3c2c(=O)n(C)c(=O)n3C)cc1	6%	-8%	50µM*	-6%
COc1ccccc1NS(=O)(=O)c1cccc(NC(=O)NCCCl)c1	?	27µM*	3%	?
CC1(C)Cc2c(C#N)c(SCC(=O)c3ccccc3)nc(N3CCOCC3)c2CS1	-12%	30µM*	-8%	-29%
Clc1cccc(-c2ccc(-c3nc4ccccn4c3NCc3ccccc3)cc2)c1	-22%	-8%	.	-13%
COc1cccc(Cn2c(=S)[nH]c3ccc(N4CCOCC4)cc3c2=O)c1	-16%	-3%	-17%	-5%
COc1cccc(C(=O)Nc2sc3c(c2C#N)CCN(C(C)=O)C3)c1	79µM*	24µM*	40µM*	-30%
Cc1c(NC(=S)NC(=O)c2ccc(COc3ccccc3)cc2)cccc1C(=O)O	-25%	-21%	-18%	?
COc1ccccc1CN(Cc1cc2cc3c(cc2[nH]c1=O)OCCO3)Cc1nnnn1Cc1ccco1	?	?	13µM*	-18%
COCCCNC(=O)Cn1cc(C(C)=O)c2ccccc21	0%	-5%	15%	-13%
CC1(C)Cc2nc3sc(C(=O)NCCCO)c(N)c3cc2CO1	-10%	-23%	79µM*	?
Cc1noc(C)c1-c1nc(NCc2cccnc2)c2ccccc2n1	?	.	-22%	?
SMILES	VDR inhibitor	PLK1 PBD inh	Sfp inh	ALOX12 inh
CCCCn1c(-c2csc(C(C)C)c2)n[nH]c1=S	-11%	?	-18%	?
Cc1nc(CCNC(=O)C2CNCCO2)sc1C (stereo not given)	.	.	.	8.9µM*
CC1=NN(c2ccccc2)C(=O)C1N=Nc1ccc(N)cc1 (stereo not given)	-19%	24µM*	-28%	0%
O=C(Cc1ccccc1)N/N=C/c1cc(Br)cc(Br)c1O	19%	-26%	4%	-20%
O=C(O)CCN1C(=O)CC(N2C(=O)/C(=C/c3ccc(Cl)cc3)SC2=S)C1=O (stereo not given)	-23%	24µM*	0%	?
CCOC(=O)C(C)Sc1nnc(Cn2c(=O)sc3ccccc32)n1-c1ccccc1 (stereo not given)	-38%	?	79µM*	?
Cc1nnc(-c2ccc(Oc3ccc(Cl)cc3)c([N+](=O)[O-])c2)o1	?	21µM*	-27%	-14%
COc1ccc(-c2cc(C(=O)Nc3ccc(S(=O)(=O)Nc4ncccn4)cc3)c3ccccc3n2)cc1	6%	-14%	19%	0%
CC(C)c1nc(SCC(=O)N2CCCc3ccccc32)c2c(=O)n(C)c(=O)n(C)c2n1	-5%	2%	45µM*	-8%
CC(=O)Nc1ccc(S(=O)(=O)NCC(=O)NNC(=O)COc2ccccc2Cl)cc1	-27%	19µM*	.	-2%
Cc1cc(O)c(C(C)C)cc1N=Cc1ccc(N(C)C)cc1	45µM*	-18%	.	?
CC(=O)Nc1ccc(S(=O)(=O)Nc2cc([N+](=O)[O-])ccc2C)cc1	?	6.7µM*	20%	-10%
O=C(COc1coc(CN2CCN(c3ccccc3)CC2)cc1=O)NCC1CCCO1 (stereo not given)	-18%	-9%	.	-61%
